Several values for one entry are separate records, joined by “and”; a condition that tells them apart may be missing. Equal entries are not always repeated.

In the assay the target is Apelin receptor (Homo sapiens) (UniProt P35414). As to the kind of experiment: apelin receptor (APJ) antagonists, SAR follow-up, counter-screen for CXCR6 antagonist project, cell-based, beta-arrestin, DiscoveRx, panel, CHO-K1 (AID 651598). The following applies: CHO-K1 PathHunter beta-arrestin luminescence, antagonist mode; run 1, at 80 µM (top of the series). Background: Counterscreens check selectivity or assay interference.
Sequence of Apelin receptor (Homo sapiens) (P35414 whole entry, looked up): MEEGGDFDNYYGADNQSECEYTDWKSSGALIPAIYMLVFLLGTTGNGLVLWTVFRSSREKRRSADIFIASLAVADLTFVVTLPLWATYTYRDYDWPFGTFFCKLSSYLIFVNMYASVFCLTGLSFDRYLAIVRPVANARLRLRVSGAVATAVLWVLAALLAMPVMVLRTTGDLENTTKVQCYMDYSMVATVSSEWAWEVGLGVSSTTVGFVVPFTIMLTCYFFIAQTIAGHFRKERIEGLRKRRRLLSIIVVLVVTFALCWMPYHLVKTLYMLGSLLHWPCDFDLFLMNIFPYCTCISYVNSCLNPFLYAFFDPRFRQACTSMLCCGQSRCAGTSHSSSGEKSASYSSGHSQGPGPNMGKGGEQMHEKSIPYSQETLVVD
Take `COc1cc(C(=O)NC2CC3CCC(C2)N3CC(=O)Nc2ccccc2)cc(OC)c1OC` (stereo not drawn): the inhibition is 15.6% and 6.78%.
The result for `COc1cc(C(=O)NC2CCN(CC(=O)Nc3ccccc3)CC2)cc(OC)c1OC` reads -17.6%; that for `COc1cc(C(=O)NC2CC3CCCC(C2)N3CC(=O)Nc2ccccc2)cc(OC)c1OC` (stereo not drawn), -17.1% and -7.52% and 20.1%.

For orientation: inhibition means the change of the read-out against control, counted positive when it falls.

The values above are taken from PubChem BioAssay AID651598 (Sanford-Burnham Center for Chemical Genomics, 2012).
